From PubChem BioAssay AID463 (The Scripps Research Institute Molecular Screening Center, 2006)
In all, about 56,000 compounds went through this assay and about 710 (1.3%) were called active.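 How the source made its calls: active means inhibition above the mean inhibition of all tested compounds plus 3 SD (cut at about 28% in these data); inactive means the rest.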 Shown is part of a subset that was picked to be rich in actives.

Assay: Jurkat cell viability reduction – Jurkat E6.1, 60K MLSMR library, cytotoxicity control, primary screen (AID 463)
Conditions: Jurkat E6.1 viability, ATP luminescence, 48 h; at 4 µM; hits give high values

Row | Structure (SMILES) | inhibition
1 | Cc1ccccc1Cn1c(=O)[nH]c2ccccc21 | 5.4% (inactive)
2 | CCOC(=O)c1cnc(SCC(=O)NCc2ccco2)nc1N | -0.1% (inactive)
3 | c1cnn(-c2cc(N3CCOCC3)ncn2)c1 | -0.2% (inactive)
4 | C=CCn1c(=N)n(CC(O)COc2ccc(OC)cc2)c2ccccc21 (stereo not given) | -0.5% (inactive)
5 | C=CCn1c(CSc2nc3ccccc3s2)nnc1SCC(=O)NCc1ccco1 | 0.8% (inactive)
6 | CCOc1cccc(-c2nnc3sc(COc4ccc(OC)cc4)nn23)c1 | -3% (inactive)
7 | O=C(CN1CCN(S(=O)(=O)c2ccc(F)cc2)CC1)Nc1ccccc1F | -6% (inactive)
8 | COc1ccc(-c2cc(C(F)(F)F)n3nc(C(=O)N4CCOCC4)c(Cl)c3n2)cc1 | -9.2% (inactive)
9 | O=S(=O)(Nc1ccc2nc(-c3ccco3)[nH]c2c1)c1ccccc1 | 4.2% (inactive)
10 | COc1nc(Oc2ccc(=O)n(C)n2)nc(N(C)C)n1 | 4.9% (inactive)
11 | CC1CCCN(Cc2nc3c(c(=O)n(C)c(=O)n3C)n2Cc2cccc3ccccc23)C1 (stereo not given) | -3.6% (inactive)
12 | Cn1c(=O)[nH]c(=O)c2c1nc(CN1CCN(c3ccccc3F)CC1)n2CCc1ccccc1 | 0% (inactive)
13 | CS(=O)(=O)c1ccc2nc(NC(=O)C3CCCCC3)sc2c1 | 5.6% (inactive)
14 | COc1ccccc1N1CCN(C(=O)CN(Cc2ccc(Cl)cc2)S(C)(=O)=O)CC1 | 9.3% (inactive)
15 | O=C(Nc1cc(N2CCOCC2)ncn1)NC1(C(F)(F)F)Oc2ccc(Cl)cc2O1 (stereo not given) | 72.6% (active)
16 | CC1CCN(C(=O)Cn2cc(C(=O)c3ccco3)c3ccccc32)CC1 | 2.8% (inactive)
17 | COc1ccc(N2C(=O)C3CCCN3C2c2cccs2)cc1 (stereo not given) | -7.9% (inactive)
18 | CCCC(=O)Nc1ccc(C(=O)NCCCn2ccnc2)cc1 | -15.7% (inactive)
19 | N#Cc1nc(-c2ccc(OCc3ccccc3)cc2)oc1NCCCN1CCOCC1 | -3.2% (inactive)
20 | COc1c(C)cccc1C(=O)Nc1cc(Cl)ccc1N1CCOCC1 | -1% (inactive)
21 | CC(=O)Oc1cccc(N2C(=O)C3CC=C(Cl)CC3C2=O)c1 (stereo not given) | -1.4% (inactive)
22 | COc1cc(NS(=O)(=O)c2ccc(NC(C)=O)cc2)cc(OC)c1 | 37.3% (active)
23 | CC1=NC2(CCCc3c2no[n+]3[O-])N(O)C1(C)C (stereo not given) | 12.1% (inactive)
24 | CCCCN=C(N)/C(C(=O)OCC)=C(\O)c1ccc(OC)cc1 | -0.7% (inactive)

Row | Structure (SMILES) | inhibition
25 | CC(=O)Oc1ccc2c(C)c(CC(C)O)c(=O)oc2c1 (stereo not given) | -1.3% (inactive)
26 | O=C1N(Cc2ccc3c(c2)OCO3)c2ccccc2C1(O)c1c[nH]c2ccccc12 (stereo not given) | -8.9% (inactive)
27 | CC(C)CNC(=O)c1cc(-c2ccc(Br)cc2)on1 | 1.8% (inactive)
28 | O=C(c1ccco1)N1CCN(C(=O)C2CC(c3ccc(Cl)c(Cl)c3)=NO2)CC1 (stereo not given) | -1.7% (inactive)
29 | COC(=O)CSC1=C(C#N)C(c2ccccc2OC)C(C(=O)OC)C(=O)N1 (stereo not given) | 5.3% (inactive)
30 | COc1ccccc1-n1c(CNC(=O)c2ccccc2)nnc1SCC(=O)Nc1nnc(C)s1 | -6.1% (inactive)
31 | CCOc1ccc(Cn2nnc(C(=O)Nc3ccc(OC)cc3OC)c2N)cc1 | -5.8% (inactive)
32 | CN(Cc1ccccc1)C(=O)CCNC(=O)Cn1cnc2ccccc2c1=O | 7.8% (inactive)
33 | COc1ccc(N2C(=O)CN=C2Nc2cccc(C)c2C)cc1OC | -3% (inactive)
34 | C=CCNC(=O)CCCOc1cccc(C)c1 | 4.8% (inactive)
35 | CC(=O)c1ccc(Oc2cc(C)nc(-n3nc(C)cc3C)n2)cc1 | 97.7% (active)
36 | COc1ccc(-n2nnc3c(=O)n(CC(=O)OCc4ccccc4)cnc32)cc1 | 7% (inactive)
37 | CCN(CC)S(=O)(=O)c1cccc(C(=O)Nc2ccccc2)c1 | 29.7% (active)
38 | COc1cc(Cl)c(S(=O)(=O)n2cnc(C)c2)cc1Cl | 2.3% (inactive)
39 | COc1ccccc1NC(=O)CN1CCN(S(=O)(=O)c2ccc(Br)cc2)CC1 | -0.3% (inactive)
40 | CC(=O)Nc1ccc(S(=O)(=O)Nc2cccc(NC(=O)C(C)(C)C)c2)cc1 | 7.9% (inactive)
41 | CCOC(=O)CSC1=C(C#N)C(c2sccc2C)CC(=O)N1 (stereo not given) | 93.2% (active)
42 | COC(=O)COc1ccc(S(=O)(=O)N2CCOCC2)cc1 | -6.6% (inactive)
43 | CCCc1[nH]nc2c1C(c1ccc(OC(=O)c3ccco3)cc1)C(C#N)=C(N)O2 (stereo not given) | 0.7% (inactive)
44 | CC(=O)N1CCN(C(=O)c2cccc(S(=O)(=O)Nc3ccc(C)cc3)c2)CC1 | -0.6% (inactive)
45 | CCOc1ccc(Cn2nnc(C(=O)NCc3ccccc3)c2N)cc1 | 2.3% (inactive)
46 | O=C(Nc1ccc2c(c1)nc1n2CCCCC1)c1cc(S(=O)(=O)N2CCOCC2)ccc1Cl | 34.5% (active)
47 | O=C(Nc1nc(-c2ccncc2)cs1)C1COc2ccccc2O1 (stereo not given) | 7.3% (inactive)
48 | Cc1oc(-c2ccccc2F)nc1CS(=O)(=O)CC(=O)NCCCN(C)C1CCCCC1 | 5% (inactive)

Row | Structure (SMILES) | inhibition
49 | CC(C)C1N=C2c3ccccc3N=C(SCC(=O)c3ccc(O)c(O)c3)N2C1=O (stereo not given) | 50.8% (active)
50 | Cc1cc(Nc2cccc(F)c2)n2ncnc2n1 | 0.2% (inactive)
51 | CCOC(=O)C1=C(C)N=c2s/c(=C\C(=O)OC)c(=O)n2C1c1ccc(OC)cc1 (stereo not given) | 6% (inactive)
52 | Cc1nc(CNS(=O)(=O)c2cccnc2)cs1 | 2.3% (inactive)
53 | CCOC(=O)c1c(NC(=O)c2ccc(Br)o2)sc2c1CCCC2 | 6.2% (inactive)
54 | CCC(C)Sc1nnc(-c2c[nH]c3ccccc23)n1CCOC (stereo not given) | 6% (inactive)
55 | Cc1nnc(NC(=O)CSc2nccn2-c2cccc(C)c2C)s1 | 71.5% (active)
56 | COc1cc(C2C(C#N)=C(C)NC3=C2C(=O)CC(C)(C)C3)ccc1O (stereo not given) | 5% (inactive)
57 | CCCCNC(=O)CSc1nccn1Cc1ccccc1 | -7.9% (inactive)
58 | Cc1nnc(SCc2ccc(C(=O)c3ccc(Cl)cc3)o2)n1-c1ccccc1 | 2.9% (inactive)
59 | CCOc1cc(NC(=O)c2ccco2)c(OCC)cc1NC(=O)COc1ccccc1 | 0.4% (inactive)
60 | CCc1nnc(NC(=O)C2CCCN2S(=O)(=O)c2ccccc2)s1 (stereo not given) | 2.3% (inactive)
61 | CCOC(=O)CCc1c(C)c2ccc(OCc3nn[nH]n3)c(C)c2oc1=O | -2.2% (inactive)
62 | Cc1ccc(-c2noc(CSc3nnnn3-c3ccccc3)n2)cc1 | -2.2% (inactive)
63 | Cc1nn(CC(=O)Nc2ccc3c(c2)nc(CN2CCCCC2)n3C)c(=O)c2ccccc12 | 1.4% (inactive)
64 | COc1ccccc1N1CCN(Cc2nnnn2CCc2ccccc2)CC1 | -5.1% (inactive)
65 | COc1ccc(N=Cc2c(O)[nH]c3ccccc23)cc1OC | 39.2% (active)
66 | COCCNCCOCCOc1cccc(OC)c1 | 5.4% (inactive)
67 | CCOc1ccc2nc(SC(CC)C(=O)Nc3cc(C)on3)sc2c1 (stereo not given) | 1% (inactive)
68 | O=C(O)c1ccc(F)c(S(=O)(=O)Nc2ccccc2)c1 | 6.8% (inactive)
69 | COC(=O)C(C)n1cnc2c(nnn2-c2cccc(Cl)c2)c1=O (stereo not given) | 6% (inactive)
70 | C=CCn1cnc2scc(-c3ccccc3)c2c1=O | -3% (inactive)
71 | CCN1CCCC1CNc1ncnc2c1[nH]c1ccc(F)cc12 (stereo not given) | 3.2% (inactive)
72 | Cn1c(=O)cc(OCCCC(=O)N2CCN(Cc3ccc4c(c3)OCO4)CC2)c2ccccc21 | 1.1% (inactive)

Row | Structure (SMILES) | inhibition
73 | CCN(CC)S(=O)(=O)c1cccc(C(=O)NCC(=O)OCC(=O)NCc2ccccc2)c1 | -5.9% (inactive)
74 | COc1ccc(OCc2cccc(C(=O)N3CCCC3)c2)cc1 | -5.2% (inactive)
75 | Cc1cc(C(=O)OCC(=O)NCc2ccco2)c(C)n1-c1ccccc1 | 75.4% (active)
76 | Cc1cc(C)nc(NC(=O)C(C)N2C(=O)c3ccccc3C2=O)n1 (stereo not given) | -2.7% (inactive)
77 | CCc1nnc(NC(=O)c2ccc(S(=O)(=O)NC3CCCCC3)cc2)s1 | 27.4% (inactive)
78 | CCc1cc(=O)oc2cc(OCC(=O)N3CCCc4ccccc43)ccc12 | -8.4% (inactive)
79 | CCOC(=O)N1CCN(S(=O)(=O)c2ccc(C(=O)Nc3ccc(F)cc3F)cc2)CC1 | 84.2% (active)
80 | Cc1cc(Nc2cccc(C)c2C)n2ncnc2n1 | 2.2% (inactive)
81 | COc1ccc(Nc2oc(-c3ccccc3Cl)nc2C#N)cc1 | 85.4% (active)
82 | O=C(O)Cc1ccc(NC(=O)C2CCCCC2C(=O)O)cc1 (stereo not given) | -4.1% (inactive)
83 | O=C1CCC(C(=O)Nc2ccc(OC(F)F)cc2)N1 (stereo not given) | 0.7% (inactive)
84 | O=C(Cn1cnc2c(cnn2-c2ccc(F)cc2)c1=O)NCCc1ccccc1 | -3% (inactive)
85 | Cc1cccc(NC(=O)c2ccccc2NC(=O)C(C)(C)C)n1 | 2.6% (inactive)
86 | CCCC(NS(=O)(=O)c1ccc(OC)cc1)C(=O)O (stereo not given) | 0.8% (inactive)
87 | O=S(=O)(c1cccc(S(=O)(=O)N2CCC(n3nnc4ccccc43)CC2)c1)N1CCCCC1 | 0.6% (inactive)
88 | Cc1ccc(S(=O)(=O)Nc2ccc3ncccc3c2)cc1 | 69.4% (active)
89 | O=C(c1cccc(C(=O)N2CCN(c3ccc(F)cc3)CC2)c1)N1CCN(c2ccc(F)cc2)CC1 | 37.4% (active)
90 | COc1ccc(Cn2nnc3c(=O)[nH]c(C4CCN(C(=O)c5ccccc5Cl)CC4)nc32)cc1 | -2.8% (inactive)
91 | CCn1c(=N)c(S(=O)(=O)c2ccc(F)cc2)cc2c(=O)n3ccccc3nc21 | -7% (inactive)
92 | COc1ccc(CCNC(=O)CCCCn2c(=O)[nH]c3ccccc3c2=O)cc1OC | -5.9% (inactive)
93 | Cc1cc(/C=N/n2cnnc2)c(C)n1-c1ccc2ncccc2c1 | 1% (inactive)
94 | COc1cccc(OC)c1C(=O)Nc1nnc(C(C)C)s1 | 5.1% (inactive)
95 | COc1ccc(C2=NOC(C(=O)NCc3ccco3)C2)cc1OC (stereo not given) | 85.8% (active)
